Screening data deposited in PubChem BioAssay by several laboratories.
tim10-1 inh: growth inhibitors of tim10-1 mutant yeast, primary screen, luminescence, uHTS. S. cerevisiae tim10-1 ts strain growth, BacTiter-Glo, 24 h. inhibition, % at 20 µM. 2.2% of 330,000 active. AID 463190, 2010;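 active = inhibition of at least 40%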;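 note: mutant grown at 25 °C; 0% = DMSO wells with yeast and 100% = wells holding no yeast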
tim23-1 inh: growth inhibitors of tim23-1 mutant yeast, primary screen, luminescence, uHTS | S. cerevisiae tim23-1 growth, BacTiter-Glo luminescence, 24 h | inhibition, % at 20 µM | 1.3% of 330,000 active;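 active = growth inhibition of the mutant yeast at or above 50%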;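 note: temperature-sensitive mutant grown at 25 °C; plate controls were DMSO-treated mutant yeast for no effect and medium wells lacking yeast for full effect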
Beta2AR agonist: beta2AR agonists driving receptor internalization, primary screen, cell-based, FAP fluorogen, flow cytometry; Am2.2-beta2AR cells; response, % (test concentration not listed); 0.43% of 340,000 active;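 active = response above a set limit, near 3 SD of response in nonfluorescent compounds, cut at about 42% in these data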
Target sequence (P07550 whole entry, looked up): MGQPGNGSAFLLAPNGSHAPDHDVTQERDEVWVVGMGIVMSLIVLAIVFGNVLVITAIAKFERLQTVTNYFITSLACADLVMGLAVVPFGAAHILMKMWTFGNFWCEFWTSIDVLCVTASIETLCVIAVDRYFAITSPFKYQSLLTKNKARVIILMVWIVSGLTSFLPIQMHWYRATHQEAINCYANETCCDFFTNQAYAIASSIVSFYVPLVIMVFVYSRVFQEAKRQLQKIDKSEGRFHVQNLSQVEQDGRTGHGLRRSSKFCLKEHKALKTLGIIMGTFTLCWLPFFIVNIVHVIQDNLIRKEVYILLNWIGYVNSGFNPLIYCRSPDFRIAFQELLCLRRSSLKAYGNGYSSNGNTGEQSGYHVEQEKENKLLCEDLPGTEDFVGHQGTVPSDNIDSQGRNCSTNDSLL
TIM10 inh: growth inhibitors of isogenic TIM10 control yeast, primary screen, counter-screen for tim10-1 yeast inhibitor project, luminescence, uHTS; 1.4% of 330,000 active; inhibition, % at 10 µM; S. cerevisiae TIM10 strain growth, BacTiter-Glo luminescence, 24 h;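 active = inhibition of 40% or more at the single tested concentration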;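 note: wild-type TIM10 isogenic control strain grown at permissive 25 °C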
PfHsp90 set2: growth inhibition of PfHsp90-expressing yeast, primary screen, antimalarial PfHsp90 inhibitor project, S. cerevisiae, BacTiter-Glo luminescence, single point, set 2; inhibition, % at 9.4 µM; BacTiter-Glo ATP, 48 h; yeast lacking PDR1 and PDR3 efflux regulators; AID 504621, 2011; 0.32% of 310,000 active;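 active = every replicate shows inhibition above about 80%, whatever the replicate mean, limit read from the data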;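 note: 0% = DMSO neutral controls and 100% = 20 µM radicicol positive controls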
TIM10 conf: growth inhibitors of wild-type TIM10 yeast, confirmation, counter-screen for tim10-1 synthetic lethality project, single concentration, luminescence, S. cerevisiae; shares compounds with TIM10 inh; S. cerevisiae tim10 strain growth, BacTiter-Glo luminescence, 24 h; inhibition, % at 10 µM; 63% of 4,600 active;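 active = inhibition of yeast growth at or above a set limit in either of two replicates at 10 µM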;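 note: this counterscreen used the strain with wild-type TIM10; 0% = yeast with DMSO and 100% = medium wells lacking yeast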
An asterisk follows results filed as active; / = no result shown. Most compounds without a hit are left out; they make up all but 3.8% or so of the library.

SMILES	tim10-1 inh	tim23-1 inh	Beta2AR agonist	TIM10 inh	PfHsp90 set2	TIM10 conf
Cc1ccc(NS(=O)(=O)c2cccc3nsnc23)cc1[N+](=O)[O-]	17	21	-4	6	47	/
Cc1ccc(-c2noc(CNS(=O)(=O)c3ccccc3)n2)cc1	33	28	3	19	-3	/
CCCCOC(=O)c1ccc(NC(=O)c2ccoc2C)cc1	34	27	3	41*	5	2
O=C(Nc1ccc(OC(F)(F)F)cc1)Nc1cccc([N+](=O)[O-])c1	29	36	11	45*	17	34*
Cc1nc(-c2ccccn2)nc(SCC(=O)c2ccc(F)cc2)c1Cl	29	41	-2	41*	14	42*
O=C(NCCc1ccccc1)c1cccc(N2CCCC2=O)c1	-1	-5	2	-1	3	/
O=C(Oc1ccc(C(=S)N2CCOCC2)cc1Br)c1cc(Cl)ccc1Cl	32	24	10	47*	/	15
Nc1nnc(SCCCC(=O)c2ccc(Br)cc2)s1	11	6	7	40*	10	-2
COc1ccccc1CCNC(C)CCc1ccc(O)cc1 (stereo unspecified)	-15	-10	2	-16	14	/
COc1ccc(CNC(=O)[C@@H](NC(=O)C2CCN(S(=O)(=O)c3ccc(C)cc3)CC2)C(C)C)cc1OC	-5	-4	-5	9	7	/
COc1cc(NC(=O)c2cccs2)ccc1NC(=O)c1ccco1	9	26	-10	47*	-5	-2
O=C(CCCCC(=O)NN=Cc1ccc(Cl)cc1)NN=Cc1ccc(Cl)cc1	/	/	-1	/	/	/
CC(Sc1nc(N)c2c3c(sc2n1)CSC(C)(C)C3)C(=O)Nc1ccccc1 (stereo unspecified)	36	39	4	47*	10	-35
CCCN(CC(=O)Nc1cc(Cl)ccc1Cl)C(=O)CN1C(=O)C2CCCCC2C1=O (stereo unspecified)	23	15	-3	3	30	/
CCOc1ccc(N(C(=O)c2cnccn2)C(C(=O)NC2CCCCC2)c2ccc(O)cc2)cc1 (stereo unspecified)	17	16	-10	84*	15	-16
COc1cccc(NC(=O)N2CCc3ccccc3C2)c1	11	18	-2	7	-1	/
CC(=O)c1c[nH]c(C(=O)NC2CCCCCC2)c1	-4	-8	0	9	-9	/
c1csc(C2C3=C(Nc4ncnn42)c2ccccc2OC3)c1 (stereo unspecified)	33	33	-8	43*	-11	15
CN(C)CCC1(C2=CCCC2)CC/C(=C/c2ccc(Cl)cc2)C1=O (stereo unspecified)	/	/	-3	/	-16	/
Oc1ccccc1CC=NC1CCCCC1	/	/	-119	/	13	/
O=C(Nc1ccc2nn(-c3ccccc3)nc2c1)c1ccco1	22	30	-10	54*	26	51*
COc1ccc(N2CC(C(=O)Nc3ccc(S(=O)(=O)Nc4nccs4)cc3)CC2=O)c(OC)c1 (stereo unspecified)	13	14	-2	4	-8	/
CC(=O)C(C(c1ccccc1)N1CCCc2ccccc21)N1CCOCC1 (stereo unspecified)	/	/	1	/	/	/
Cc1c(C)c(C)c2[nH]c(-c3ccc4c(c3)OCO4)nc2c1C	26	46	8	82*	19	87*
COc1ccc(NC(=O)c2ccc(NC(=O)c3nc4nc(C)cc(C)n4n3)cc2)cc1	2	3	-7	42*	13	26
SMILES	tim10-1 inh	tim23-1 inh	Beta2AR agonist	TIM10 inh	PfHsp90 set2	TIM10 conf
COc1cc(/C=C/C(=O)O)cc(S(=O)(=O)Nc2ccc(S(=O)(=O)N3CCCCC3)cc2)c1OC	4	21	-1	2	24	/
COC(=O)C1=C(N)Oc2cc(N(C)C)ccc2C1c1ccccc1OC (stereo unspecified)	29	21	23	42*	-6	-1
C#CCSc1cc(C(F)(F)F)nc(-c2ccccn2)n1	12	25	-16	14	-9	/
CC(=O)NNC(=O)c1[nH]c2ccc(Br)cc2c1-c1ccccc1	19	11	5	13	2	/
COc1cccc(C(=O)NNC(=O)c2ccc3ccccc3c2)c1	/	/	-8	/	/	/
Cc1ccccc1OCCn1cnc2cc([N+](=O)[O-])ccc2c1=O	35	28	11	42*	-69	1
O=C(c1ccco1)N(Cc1ccccc1)c1cccc([N+](=O)[O-])c1	32	-11	-6	44*	12	31
Cc1nc(Nc2c(Cl)cccc2Cl)sc1C(=O)Nc1ccccc1	36	35	-5	44*	-15	31
CCOC(=O)c1c(C)[nH]c(C(C)=O)c1C	6	5	0	-8	-11	/
CN1CCN(C(=O)c2ccc(CSc3ccc(Cl)cc3)cc2)CC1	10	8	0	8	-8	/
COc1ccc(Cc2nc(C)cc(Cl)n2)cc1[N+](=O)[O-]	-4	-9	-6	42*	-11	-4
N#C/C(=C\c1cccnc1)C(=O)Nc1ccccc1	/	/	9	/	16	/
CCCN(Cc1ccccc1)C(=S)Nc1ccc(OC(F)F)cc1	25	33	8	24	-3	/
Cc1ccccc1NC(=O)/C=C/c1cccs1	22	20	3	9	27	/
O=C(c1cc(COc2cccc(C(F)(F)F)c2)on1)N1CCC(Oc2cccnc2)CC1	38	39	-8	43*	3	43*
COc1ccc(Cc2nc(C(=O)Nc3ccc(Cl)cc3)cs2)cc1	27	24	0	47*	17	37*
CCN(c1ccc(OC)cc1)S(=O)(=O)c1ccc2c(c1)CC(C)N2C(=O)C1CC1 (stereo unspecified)	37	42	-7	-3	-17	/
Cc1ccccc1C(=O)N1CCC(C(=O)Nc2ccc(S(=O)(=O)N3C(C)CCCC3C)cc2)CC1 (stereo unspecified)	/	/	-1	/	-18	/
CC(C)(C)OC(=O)N1CCC[C@H]1C(=O)Nc1ccc(S(=O)(=O)C(F)F)cc1	12	10	-3	17	1	/
CN(C)S(=O)(=O)Oc1ccc(C(=O)Nc2cccc(Cl)c2)cc1	25	47	3	47*	-22	45*
O=C1/C(=C\c2ccc(O)c(O)c2)SC(=S)N1Cc1ccccc1	-44	22	-175	50*	122*	56*
O=C1CC[C@@H]2C[C@@]3(C[C@@H]4CCN1[C@H]24)Nc1cc([N+](=O)[O-])ccc1NC3=NCc1ccccc1	/	/	10	/	3	/
COC(=O)c1ccc2c(=O)[nH]c(CSc3nc(C)cs3)nc2c1	-9	0	2	-12	-2	/
O=C(N/N=C/c1ccc([N+](=O)[O-])o1)c1cc(-c2ccncc2)nc2ccccc12	21	8	24	1	47	/
Cc1cc(N2O[C@]34C=C[C@]25C[C@@H](O)CC[C@]5(C)C3CC[C@]2(C)[C@@H]([C@H](C)/C=C/[C@H](C)C(C)C)CC[C@H]24)no1 (stereo partly specified)	25	35	-4	-11	-18	/
CCN(C(=O)CSc1ncccn1)c1cccc2ccccc12	-1	25	-1	8	0	/
CC1(c2ccccc2)CC(C)(C)N(C(N)=O)c2ccccc21 (stereo unspecified)	16	10	40	20	0	/
Cc1ccc2oc(C(=O)N3CCC(C(N)=O)(N4CCCCC4)CC3)c(C)c2c1	28	28	-3	14	-8	/
